# Results from PubChem BioAssay AID1159580 (chemical genetic matrix, 2015).
# Out of some 5,500 compounds screened, about 2,000 (36%) were called active. Another 18% or so got no clear call; they are omitted. The list shows a part of the results. Values without a mark were called inactive. No stated cut-off is given here; in the data, active means normalized growth mostly below about 0.91 (no sharp cut-off); inconclusive means no clear call, values can overlap the other calls; inactive means mostly above about 0.92.
# Assay: chemical genetic growth profiling, strain panel (AID 1159580);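 further: tested at 20 µM; growth read once vehicle control cultures reached saturation at 30 °C; 1 = growth at the plate median or of vehicle wells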
# Settings: S. cerevisiae deletion strains, growth OD
smiles,measurement,setting,value
O=[N+]([O-])c1ccc(Sc2ccccc2)cc1O,normalized growth,"locus YAR019C, strain CDC15, stronger effect = lower value",0.915
same,normalized growth,"locus YBL105C, strain PKC1, stronger effect = lower value",0.925
same,normalized growth,"locus YBR135W, strain CKS1, stronger effect = lower value",0.927
same,normalized growth,"locus YBR136W, strain MEC1, stronger effect = lower value",0.924
same,normalized growth,"locus YBR160W, strain CDC28, stronger effect = lower value",0.929
same,normalized growth,"locus YDL017W, strain CDC7, stronger effect = lower value",0.929
same,normalized growth,"locus YDL028C, strain MPS1, stronger effect = lower value",0.931
same,normalized growth,"locus YDL101C, strain DUN1, stronger effect = lower value",0.914
same,normalized growth,"locus YDL108W, strain KIN28, stronger effect = lower value",0.927
same,normalized growth,"locus YDL132W, strain cdc53, stronger effect = lower value",0.909
same,normalized growth,"locus YDL214C, strain PRR2, stronger effect = lower value",0.823
same,normalized growth,"locus YDR052C, strain DBF4, stronger effect = lower value",0.943
same,normalized growth,"locus YDR054C, strain cdc34, stronger effect = lower value",0.899
same,normalized growth,"locus YDR226W, strain ADK1, stronger effect = lower value",0.958
same,normalized growth,"locus YDR477W, strain SNF1, stronger effect = lower value",0.844
same,normalized growth,"locus YER123W, strain YCK3, stronger effect = lower value",0.78
same,normalized growth,"locus YER133W, strain GLC7, stronger effect = lower value",0.831
same,normalized growth,"locus YFL009W, strain cdc4, stronger effect = lower value",0.91
same,normalized growth,"locus YFL029C, strain CAK1, stronger effect = lower value",0.928
same,normalized growth,"locus YFR003C, strain YPI1, stronger effect = lower value",0.928
same,normalized growth,"locus YFR019W, strain FAB1, stronger effect = lower value",0.895
same,normalized growth,"locus YFR028C, strain CDC14, stronger effect = lower value",0.959
same,normalized growth,"locus YGR040W, strain KSS1, stronger effect = lower value",0.84
same,normalized growth,"locus YGR052W, strain FMP48, stronger effect = lower value",0.817
same,normalized growth,"locus YGR092W, strain DBF2, stronger effect = lower value",0.709
same,normalized growth,"locus YHR030C, strain SLT2, stronger effect = lower value",0.904
same,normalized growth,"locus YHR079C, strain IRE1, stronger effect = lower value",0.812
same,normalized growth,"locus YHR082C, strain KSP1, stronger effect = lower value",0.838
same,normalized growth,"locus YHR205W, strain SCH9, stronger effect = lower value",0.864
same,normalized growth,"locus YIL147C, strain SLN1, stronger effect = lower value",0.923
same,normalized growth,"locus YJL095W, strain BCK1, stronger effect = lower value",0.806
same,normalized growth,"locus YJL128C, strain PBS2, stronger effect = lower value",0.843
same,normalized growth,"locus YJL157C, strain FAR1, stronger effect = lower value",0.796
same,normalized growth,"locus YJR016C, strain ILV3, stronger effect = lower value",0.913
same,normalized growth,"locus YJR066W, strain TOR1 (second series), stronger effect = lower value",0.834
same,normalized growth,"locus YJR066W, strain TOR1, stronger effect = lower value",0.827
same,normalized growth,"locus YKL048C, strain ELM1, stronger effect = lower value",0.878
same,normalized growth,"locus YKL067W, strain YNK1, stronger effect = lower value",0.821
same,normalized growth,"locus YKL101W, strain HSL1, stronger effect = lower value",0.862
same,normalized growth,"locus YKL193C, strain SDS22, stronger effect = lower value",0.921
same,normalized growth,"locus YKL203C, strain TOR2, stronger effect = lower value",0.871
same,normalized growth,"locus YLR113W, strain HOG1, stronger effect = lower value",0.736 (active)
same,normalized growth,"locus YLR133W, strain CKI1, stronger effect = lower value",0.85
same,normalized growth,"locus YLR403W, strain SFP1, stronger effect = lower value",0.8
same,normalized growth,"locus YML070W, strain DAK1, stronger effect = lower value",0.824
same,normalized growth,"locus YMR001C, strain CDC5, stronger effect = lower value",0.919
same,normalized growth,"locus YMR205C, strain PFK2 (second series), stronger effect = lower value",0.824
same,normalized growth,"locus YMR277W, strain FCP1, stronger effect = lower value",0.917
same,normalized growth,"locus YNL006W, strain LST8, stronger effect = lower value",0.925
same,normalized growth,"locus YNL020C, strain ARK1, stronger effect = lower value",0.837
same,normalized growth,"locus YNL161W, strain CBK1, stronger effect = lower value",0.922
same,normalized growth,"locus YNL183C, strain NPR1, stronger effect = lower value",0.828
same,normalized growth,"locus YNL207W, strain RIO2, stronger effect = lower value",0.912
same,normalized growth,"locus YNL222W, strain SSU72, stronger effect = lower value",0.924
same,normalized growth,"locus YNL307C, strain MCK1 (second series), stronger effect = lower value",0.836
same,normalized growth,"locus YOL078W, strain AVO1, stronger effect = lower value",0.903
same,normalized growth,"locus YOL136C, strain PFK27, stronger effect = lower value",0.816
same,normalized growth,"locus YOR061W, strain CKA2, stronger effect = lower value",0.817
same,normalized growth,"locus YOR119C, strain RIO1, stronger effect = lower value",0.892
same,normalized growth,"locus YOR231W, strain MKK1, stronger effect = lower value",0.806
same,normalized growth,"locus YOR329C, strain SCD5, stronger effect = lower value",0.92
same,normalized growth,"locus YPL031C, strain PHO85, stronger effect = lower value",0.807
same,normalized growth,"locus YPL153C, strain RAD53, stronger effect = lower value",0.828
same,normalized growth,"locus YPL204W, strain HRR25, stronger effect = lower value",0.798
same,normalized growth,"locus YPL209C, strain IPL1, stronger effect = lower value",0.923
same,normalized growth,"locus YPL256C, strain CLN2, stronger effect = lower value",0.895
same,normalized growth,"locus YPR025C, strain CCL1, stronger effect = lower value",0.924
same,normalized growth,"locus YPR106W, strain ISR1, stronger effect = lower value",0.875 (active)
same,normalized growth,"locus YPR111W, strain DBF20, stronger effect = lower value",0.89
same,normalized growth,"strain NNK1, stronger effect = lower value",0.892
same,normalized growth,"strain TSCII, stronger effect = lower value",0.906
